# According to the supplement of paper PMC9023506:
# Structures can show the parent of a compound that is named as a salt.
# System: Danio rerio larvae (5 dpf)
# Assay: excitability to 1-s acoustic pulses, difference vs DMSO (percentage points (treated minus DMSO)); higher = more of the behaviour than the DMSO vehicle control
# Settings: 10 µM; exposure time: 3 h pre-incubation + 3 h imaging
# Procedure, shortened: (§1)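 Library drugs were diluted 1000× from DMSO stocks into egg water to reach 10 µM and applied to 5-dpf wild-type zebrafish larvae in 96-well ProxiPlates, 48 larvae per drug. The larvae stayed exposed for 3 h before imaging and for the 3 h of imaging at 28.5 °C. Behaviour scores, given in percentage points, are the treated mean minus the vehicle mean for movement and upper-half location.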
row,SMILES,excitability to 1-s acoustic pulses
1,CC(C)c1nc(CN(C)C(=O)N[C@H](C(=O)N[C@@H](Cc2ccccc2)C[C@H](O)[C@H](Cc2ccccc2)NC(=O)OCc2cncs2)C(C)C)cs1 [Ritonavir],7.52
2,COCCc1ccc(OCC(O)CNC(C)C)cc1 (stereo unspecified) [Metoprolol tartrate],-8.67
3,N[C@@H]1[C@H]2CN(c3nc4c(cc3F)c(=O)c(C(=O)O)cn4-c3ccc(F)cc3F)C[C@@H]12 [Trovafloxacin mesylate],11.3
4,O=C1CCc2ccc(OCCCCN3CCN(c4cccc(Cl)c4Cl)CC3)cc2N1 [Aripiprazole],16.5
5,Cc1cccc(C)c1OCC(C)N (stereo unspecified) [Mexiletine hydrochloride],1.36
6,NC(=O)c1ncn([C@@H]2O[C@H](CO)[C@@H](O)[C@H]2O)n1 [Ribavirin],-0.206
7,COc1ccc(C[C@@H](C)NC[C@H](O)c2ccc(O)c(NC=O)c2)cc1 [Arformoterol tartrate],5.34
8,CCOC(=O)C1=C(COCCN)NC(C)=C(C(=O)OC)C1c1ccccc1Cl (stereo unspecified) [Amlodipine besylate],-1.57
9,CNC(=O)c1ccccc1Sc1ccc2c(/C=C/c3ccccn3)n[nH]c2c1 [Axitinib],1.46
10,OCCN1C[C@H](O)[C@@H](O)[C@H](O)[C@H]1CO [Miglitol],5.41
11,CC(C)(C(=O)c1cccnc1)c1cccnc1 [Metyrapone],12.2
12,Cc1ccsc1C(=CCCN1CCC[C@@H](C(=O)O)C1)c1sccc1C [Tiagabine hydrochloride],-9.16
13,CC(CCc1ccc(O)cc1)NCCc1ccc(O)c(O)c1 (stereo unspecified) [Dobutamine hydrochloride],5.75

# System: Danio rerio larvae (5 dpf)
# Assay: activity during period 15 (no stimuli), difference vs DMSO (percentage points (treated minus DMSO)); higher = more of the behaviour than the DMSO vehicle control
# Settings: 10 µM; exposure time: 3 h pre-incubation + 3 h imaging
# Procedure, shortened: as §1
row,SMILES,activity during period 15
1,C[C@]12CCC(=O)C=C1CC[C@@H]1[C@@H]2[C@@H](O)C[C@@]2(C)[C@H]1CC[C@]2(O)C(=O)CO [Hydrocortisone],-3.01
2,C#CCN[C@@H]1CCc2ccccc21 [Rasagiline mesylate],-1.03
3,COCCc1ccc(OCC(O)CNC(C)C)cc1 (stereo unspecified) [Metoprolol tartrate],3.61
4,CN[C@H]1CC[C@@H](c2ccc(Cl)c(Cl)c2)c2ccccc21 [Sertraline hydrochloride],-26
5,CCOC(=O)[C@H](CCc1ccccc1)N[C@H]1CCc2ccccc2N(CC(=O)O)C1=O [Benazepril hydrochloride],4.55
6,NC(=O)c1ncn([C@@H]2O[C@H](CO)[C@@H](O)[C@H]2O)n1 [Ribavirin],-3.78
7,O=c1[nH]c(=O)n([C@H]2C[C@H](O)[C@@H](CO)O2)cc1C(F)(F)F [Trifluorothymidine],-1.33
8,O=C(O)c1cc(/N=N/c2ccc(S(=O)(=O)Nc3ccccn3)cc2)ccc1O [Sulfasalazine],15.3
9,CNC(=O)c1cc(Oc2ccc(NC(=O)Nc3ccc(Cl)c(C(F)(F)F)c3)cc2)ccn1 [Sorafenib],8.65
10,COc1cc(Nc2c(C#N)cnc3cc(OCCCN4CCN(C)CC4)c(OC)cc23)c(Cl)cc1Cl [Bosutinib],-11.7
11,CCOC(=O)C1=C(C)NC(C)=C(C(=O)OC)C1c1cccc(Cl)c1Cl (stereo unspecified) [Felodipine],-11.6
12,CCOc1ccccc1OCCN[C@H](C)Cc1ccc(OC)c(S(N)(=O)=O)c1 [Tamsulosin hydrochloride],2.6
13,COc1cc(N)c(Cl)cc1C(=O)NC1CCN(CCCOc2ccc(F)cc2)CC1OC (stereo unspecified) [Cisapride],-0.757
